# Measurements: PubChem BioAssay (NCATS)
# Where “and” joins values, the source holds several entries; their conditions need not be identical. Identical values can stand only once. Results filed as inconclusive are left out. A call without a number means that no potency is given here. Calls of active or inactive are those of the source. Calls come from the whole dose curve.
# Target: Vitamin D3 receptor (Homo sapiens) (UniProt P11473)
# Experiment: qHTS assay for small molecule antagonists of vitamin D receptor signaling (AID 588541); note: potency is the fitted concentration of half-maximal effect
# Details: HEK293T VDR-UAS-bla, beta-lactamase ratio, antagonist mode; series mostly up to 76.7 µM
# Outline: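 VDR-UAS-bla HEK293T cells (2000/well, 2% charcoal-stripped FBS) were treated with titrated compounds plus 1-alpha,25-dihydroxyvitamin D3 (50 nM or 3 nM final) for 16 h at 37 C. CCF4 beta-lactamase fluorescence was read; Hill fits gave IC50.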
# Sequence of Vitamin D3 receptor (Homo sapiens) (P11473 whole entry, looked up): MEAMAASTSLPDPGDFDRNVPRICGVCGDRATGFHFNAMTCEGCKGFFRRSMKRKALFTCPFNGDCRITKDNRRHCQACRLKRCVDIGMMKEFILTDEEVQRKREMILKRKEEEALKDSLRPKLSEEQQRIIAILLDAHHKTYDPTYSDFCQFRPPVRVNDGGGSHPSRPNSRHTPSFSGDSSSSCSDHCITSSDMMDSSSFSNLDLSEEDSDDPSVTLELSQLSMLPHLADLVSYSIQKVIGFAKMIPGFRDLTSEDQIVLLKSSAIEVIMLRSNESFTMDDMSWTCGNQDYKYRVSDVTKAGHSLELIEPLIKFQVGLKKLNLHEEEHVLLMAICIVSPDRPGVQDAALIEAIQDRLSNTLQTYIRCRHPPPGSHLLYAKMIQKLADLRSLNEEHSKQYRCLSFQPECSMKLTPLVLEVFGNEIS
row,Structure (SMILES),Potency
1,CN(C)c1ccc(C2(c3ccc(N(C)C)cc3)OC(=O)c3cc(N(C)C)ccc32)cc1,inactive
2,Cc1cc(Nc2ccc(O)cc2)ccc1N,inactive
3,CO[C@H]1/C=C/O[C@@]2(C)Oc3c(C)c(O)c4c(O)c(c5c(c4c3C2=O)NC2(CCN(CC(C)C)CC2)N=5)=NC(=O)/C(C)=C\C=C\[C@H](C)[C@H](O)[C@@H](C)[C@@H](O)[C@@H](C)[C@H](OC(C)=O)[C@@H]1C,inactive
4,C=C(C)c1ccccc1,inactive
5,Cc1ccc(S(=O)(=O)Oc2ccc(N=Nc3ccc(-c4ccc(N=Nc5c(O)ccc6cc(S(=O)(=O)O)cc(S(=O)(=O)O)c56)c(C)c4)cc3C)cc2)cc1,inactive
6,O=C1OC2(c3cc(Br)c(O)c(Br)c3Oc3c2cc(Br)c(O)c3Br)c2c(Cl)c(Cl)c(Cl)c(Cl)c21,inactive
7,ClC1=C(Cl)C(Cl)(Cl)C(Cl)=C1Cl,inactive
8,O=C1OC(O)C(C(Cl)Cl)=C1Cl (stereo not given),44.7 µM (active)
9,CC(=O)Nc1ccc(C(=O)CCl)cc1,25.1 µM (active)
10,CCC(C)Nc1ccc(NC(C)CC)cc1 (stereo not given),6.31 µM (active)
11,O=C=Nc1ccc(Cc2ccc(N=C=O)cc2)cc1,inactive
12,O=Cc1ccc(Cl)c(Cl)c1,inactive

# Target: Vitamin D3 receptor (Homo sapiens) (UniProt P11473)
# Experiment: qHTS assay for small molecule agonists of vitamin D receptor signaling (AID 588543)
# Details: HEK293T VDR-UAS-bla, beta-lactamase ratio, 16 h; series mostly up to 76.8 µM
# Outline: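 β-lactamase reporter, VDR-UAS-bla HEK293T, agonist mode. Cells plated 5 h at 37 °C, compound titration 16 h at 37 °C, CCF4 dye 2 h RT, ratio 460/530 nm. Hill fit → EC50, efficacy vs 50 nM 1α,25-(OH)2D3.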
row,Structure (SMILES),outcome
1,Cc1cc(Nc2ccc(O)cc2)ccc1N,inactive
2,CO[C@H]1/C=C/O[C@@]2(C)Oc3c(C)c(O)c4c(O)c(c5c(c4c3C2=O)NC2(CCN(CC(C)C)CC2)N=5)=NC(=O)/C(C)=C\C=C\[C@H](C)[C@H](O)[C@@H](C)[C@@H](O)[C@@H](C)[C@H](OC(C)=O)[C@@H]1C,inactive
3,Cc1cc(O)c(C(C)(C)C)cc1Sc1cc(C(C)(C)C)c(O)cc1C,inactive
4,C=C(C)c1ccccc1,inactive
5,Cc1ccc(S(=O)(=O)Oc2ccc(N=Nc3ccc(-c4ccc(N=Nc5c(O)ccc6cc(S(=O)(=O)O)cc(S(=O)(=O)O)c56)c(C)c4)cc3C)cc2)cc1,inactive
6,c1cc(OCC2CO2)cc(OCC2CO2)c1 (stereo not given),inactive
7,ClC1=C(Cl)C(Cl)(Cl)C(Cl)=C1Cl,inactive
8,O=C1OC(O)C(C(Cl)Cl)=C1Cl (stereo not given),inactive
9,CNc1ccc(O)cc1,inactive
10,CCC(C)Nc1ccc(NC(C)CC)cc1 (stereo not given),inactive
11,O=C=Nc1ccc(Cc2ccc(N=C=O)cc2)cc1,inactive
12,CC/C(=C(\c1ccccc1)c1ccc(OCCN(C)C)cc1)c1ccc(O)cc1,inactive
13,O=Cc1ccc(Cl)c(Cl)c1,inactive

# Tested on: not listed separately
# Experiment: qHTS assay for small molecule agonists of retinoid X receptor alpha signaling (AID 588544)
# Details: HEK293T RXRa-UAS-bla, beta-lactamase reporter, 18 h; 530 nm emission
row,Structure (SMILES),max response
1,Cc1cc(Nc2ccc(O)cc2)ccc1N,-10.3%
2,C=C(C)c1ccccc1,-11%
3,Cc1ccc(S(=O)(=O)Oc2ccc(N=Nc3ccc(-c4ccc(N=Nc5c(O)ccc6cc(S(=O)(=O)O)cc(S(=O)(=O)O)c56)c(C)c4)cc3C)cc2)cc1,-16.1%
4,ClC1=C(Cl)C(Cl)(Cl)C(Cl)=C1Cl,-6.21% and -5.28%
5,O=C=Nc1ccc(Cc2ccc(N=C=O)cc2)cc1,-1.3% and -4.07%
6,c1ccc2c(c1)ccc1cc3c(ccc4ccccc43)cc12,-11.8%
7,O=Cc1ccc(Cl)c(Cl)c1,2.17%

# Target: Retinoic acid receptor RXR-alpha (Homo sapiens) (UniProt P19793)
# Experiment: as above
# Details: HEK293T RXRa-UAS-bla, beta-lactamase reporter, 18 h; series mostly up to 76.7 µM
# Sequence of Retinoic acid receptor RXR-alpha (Homo sapiens) (P19793 whole entry, looked up): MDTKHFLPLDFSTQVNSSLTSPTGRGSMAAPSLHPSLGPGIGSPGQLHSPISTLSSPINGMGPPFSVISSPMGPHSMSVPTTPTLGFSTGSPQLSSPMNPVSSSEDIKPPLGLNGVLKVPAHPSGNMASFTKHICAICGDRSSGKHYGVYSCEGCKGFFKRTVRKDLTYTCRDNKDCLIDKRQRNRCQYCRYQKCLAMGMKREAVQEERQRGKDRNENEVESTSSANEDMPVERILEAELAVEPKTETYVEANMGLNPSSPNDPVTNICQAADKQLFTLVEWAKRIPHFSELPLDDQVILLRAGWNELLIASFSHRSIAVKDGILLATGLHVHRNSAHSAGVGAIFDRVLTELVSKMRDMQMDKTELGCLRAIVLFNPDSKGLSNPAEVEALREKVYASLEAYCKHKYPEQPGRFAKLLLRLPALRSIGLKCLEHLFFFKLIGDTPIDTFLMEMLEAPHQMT
row,Structure (SMILES),outcome
1,Cc1cc(Nc2ccc(O)cc2)ccc1N,inactive
2,C=C(C)c1ccccc1,inactive
3,Cc1ccc(S(=O)(=O)Oc2ccc(N=Nc3ccc(-c4ccc(N=Nc5c(O)ccc6cc(S(=O)(=O)O)cc(S(=O)(=O)O)c56)c(C)c4)cc3C)cc2)cc1,inactive
4,ClC1=C(Cl)C(Cl)(Cl)C(Cl)=C1Cl,inactive
5,O=C=Nc1ccc(Cc2ccc(N=C=O)cc2)cc1,inactive
6,c1ccc2c(c1)ccc1cc3c(ccc4ccccc43)cc12,inactive
7,O=Cc1ccc(Cl)c(Cl)c1,inactive

# Target: Thyroid hormone receptor beta (Homo sapiens) (UniProt P10828)
# Experiment: qHTS assay for small molecule agonists of thyroid hormone receptor beta signaling (AID 588545)
# Details: TR-UAS-bla GripTite HEK 293, beta-lactamase ratio, agonist mode, 18 h, percent of T3 response, DMSO as zero; series mostly up to 76.7 µM
# Outline: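 Agonist-mode beta-lactamase reporter assay, HEK 293 cells, 2% charcoal/dextran FBS; cells plated 4 hrs, compound 18 hrs at 37 C, CCF4 2 hrs RT. Normalized to 10 nM T3 (100%) and DMSO (0%); Hill fit gives EC50, efficacy.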
# Sequence of Thyroid hormone receptor beta (Homo sapiens) (P10828 whole entry, looked up): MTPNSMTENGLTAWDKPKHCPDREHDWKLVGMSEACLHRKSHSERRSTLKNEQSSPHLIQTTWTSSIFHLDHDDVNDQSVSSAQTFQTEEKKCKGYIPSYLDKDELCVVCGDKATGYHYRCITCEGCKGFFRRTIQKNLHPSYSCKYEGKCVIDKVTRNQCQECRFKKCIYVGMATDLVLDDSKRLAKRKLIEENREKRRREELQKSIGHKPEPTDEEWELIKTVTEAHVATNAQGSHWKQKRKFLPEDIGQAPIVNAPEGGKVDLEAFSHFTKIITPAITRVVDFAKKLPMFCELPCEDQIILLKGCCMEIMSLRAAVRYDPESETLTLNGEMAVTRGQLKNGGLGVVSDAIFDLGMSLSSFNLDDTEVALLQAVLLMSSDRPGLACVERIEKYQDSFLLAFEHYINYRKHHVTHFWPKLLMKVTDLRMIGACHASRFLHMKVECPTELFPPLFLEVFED
row,Structure (SMILES),outcome
1,Oc1ccc2cc(SSc3ccc4cc(O)ccc4c3)ccc2c1,inactive
2,Cc1cc(Nc2ccc(O)cc2)ccc1N,inactive
3,CO[C@H]1/C=C/O[C@@]2(C)Oc3c(C)c(O)c4c(O)c(c5c(c4c3C2=O)NC2(CCN(CC(C)C)CC2)N=5)=NC(=O)/C(C)=C\C=C\[C@H](C)[C@H](O)[C@@H](C)[C@@H](O)[C@@H](C)[C@H](OC(C)=O)[C@@H]1C,inactive
4,Cc1ccc(S(=O)(=O)Oc2ccc(N=Nc3ccc(-c4ccc(N=Nc5c(O)ccc6cc(S(=O)(=O)O)cc(S(=O)(=O)O)c56)c(C)c4)cc3C)cc2)cc1,inactive
5,c1cc(OCC2CO2)cc(OCC2CO2)c1 (stereo not given),inactive
6,ClC1=C(Cl)C(Cl)(Cl)C(Cl)=C1Cl,inactive
7,C=CC(=O)OCCOCCOC(=O)C=C,inactive
8,C/C=C1\C(=O)C[C@H]2[C@@H]3CCC4=CC(=O)CC[C@]4(C)[C@H]3CC[C@]12C,inactive
9,CNc1ccc(O)cc1,inactive
10,CCC(C)Nc1ccc(NC(C)CC)cc1 (stereo not given),inactive
11,O=C=Nc1ccc(Cc2ccc(N=C=O)cc2)cc1,inactive
12,O=Cc1ccc(Cl)c(Cl)c1,inactive

# Tested on: not listed separately
# Experiment: qHTS assay for small molecule antagonists of retinoid X receptor alpha signaling (AID 588546);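 note: cells stimulated with 9-cis-retinoic acid as agonist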
# Details: HEK293T RXRa-UAS-bla, beta-lactamase ratio, antagonist mode; measured here: W530 green channel, cytotoxicity proxy
# Outline: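 Beta-lactamase reporter inhibition, read as CCF4 fluorescence ratio (ex 405, em 460/530 nm) after 2 h at RT. HEK293T UAS-bla cells, 2500/well, were stimulated with 9-cis-RA at 500 or 100 nM final alongside test compound for 18 h at 37 C.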
row,Structure (SMILES),max response
1,CN(C)c1ccc(C2(c3ccc(N(C)C)cc3)OC(=O)c3cc(N(C)C)ccc32)cc1,-30.3%
2,Cc1cc(Nc2ccc(O)cc2)ccc1N,-15.7%
3,C=C(C)c1ccccc1,-0.247%
4,Cc1ccc(S(=O)(=O)Oc2ccc(N=Nc3ccc(-c4ccc(N=Nc5c(O)ccc6cc(S(=O)(=O)O)cc(S(=O)(=O)O)c56)c(C)c4)cc3C)cc2)cc1,-21.4%
5,O=C1OC2(c3cc(Br)c(O)c(Br)c3Oc3c2cc(Br)c(O)c3Br)c2c(Cl)c(Cl)c(Cl)c(Cl)c21,20.8%
6,ClC1=C(Cl)C(Cl)(Cl)C(Cl)=C1Cl,5.17% and -3.52%
7,O=C1OC(O)C(C(Cl)Cl)=C1Cl (stereo not given),-8.4%
8,CCC(C)Nc1ccc(NC(C)CC)cc1 (stereo not given),-40%
9,O=C=Nc1ccc(Cc2ccc(N=C=O)cc2)cc1,-3.54% and -5.83%
